{"source": "PubChem BioAssay (NCI)", "note": "This is part of a sample that, as a whole, favours compounds with a hit. Of some 83,000 tested, about 20% had one in any assay.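 Step 1: grow cells in 96-well plates. Step 2: add test compound at a single concentration. Step 3: incubate 48 h. Step 4: record percent growth.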 Unmarked numbers belong to inactive results. Active and inactive are the calls of the source. The calls were made as follows: active = growth percent below 10; inactive = the rest.", "data": [{"tested_on": "MDA-MB-468 breast", "assay": "NCI-60 one-dose screen, 48 h (100 = growth as untreated, 0 = no growth, -100 = all killed)", "settings": "10 µM unless noted", "values": [{"smiles": "Cc1ccnc(Nc2ccc([N+](=O)[O-])c(NCCN3CCOCC3)n2)c1", "growth": "26.3%"}, {"smiles": "COc1ccc(C2NC(=O)C(C#N)c3c2sc2c(F)cccc32)c(OC)c1", "note": "(configuration not stated)", "growth": "24.3%"}, {"smiles": "CCN(CC)c1ccc(N=O)cc1", "growth": "23.7%"}, {"smiles": "CCC(CC)N1C(=O)/C(=c2\\sc3n(c2=O)C2C(NN=3)N(CC)C(=O)N2CC)c2ccccc21", "note": "(configuration not stated)", "growth": "42.8%"}, {"smiles": "CN1CCN(Cc2ccc(C(=O)Nc3cncc(C#Cc4cnc5cccnn45)c3)cc2C(F)(F)F)CC1", "growth": "61.1%"}, {"smiles": "COc1ccc(C2N(c3cc(OC)c(OC)c(OC)c3)C(=O)C2(F)F)cc1F", "note": "(configuration not stated)", "growth": "44.5%"}, {"smiles": "Cn1nc(-c2ccccc2)c2c(-c3ccccc3)onc2c1=O", "growth": "15.1%"}, {"smiles": "COc1cc(OC)cc(-c2ccc(-c3ccc(C(=N)N)cn3)s2)c1", "growth": "64.4%"}, {"smiles": "O=C(c1ccc(O)c(Br)c1)c1ccc(O)c(Br)c1", "growth": "106%"}, {"smiles": "Cc1ccc(Nc2nc(NCCO)c3ccccc3n2)cc1C", "growth": "32.9%"}, {"smiles": "COc1ccc2c3c([nH]c2c1)C(=O)c1nc(C)ccc1C3=O", "growth": "14.8%"}, {"smiles": "COc1c(C)c(C)c(OC)c2c1[nH]c(=O)c1c3cccnc3cn21", "growth": "114%"}, {"smiles": "COc1ccc(Cn2c(Br)c3c(c2Br)-c2nc(NC(=O)c4ccc(OC)cc4)sc2CC3)cc1", "growth": "83.5%"}, {"smiles": "Cc1ccc(/C=N/Nc2nc(Nc3ccccc3)nc(-n3nc(C)cc3C)n2)cc1", "growth": "60.9%"}, {"smiles": "N#C/C(=C\\c1cn(Cc2ccccc2)c2ccccc12)C(=O)Nc1ncc(Cc2ccccc2Cl)s1", "growth": "-14.7% (active)"}, {"smiles": "COc1ccc(Nc2nc(N)nc3c2CCN(Cc2ccc(OC)cc2OC)C3=O)cc1", "growth": "95.6%"}, {"smiles": "COC(=O)c1nc(-c2ccccc2)oc1S(=O)(=O)Cc1ccccc1", "growth": "59.3%"}, {"smiles": "COc1cccc(NC(=O)c2sc3nc4c(cc3c2N)CCCC4)c1", "growth": "9.67% (active)"}, {"smiles": "CSc1nc2sc3cc(Cl)ccc3n2c(=N)c1C#N", "growth": "-45% (active)"}, {"smiles": "COc1cccc(-c2nc3occn3c2-c2ccnc(NCCCNS(=O)(=O)c3cccc(F)c3)n2)c1", "growth": "65.4%"}, {"smiles": "CC/C=C\\C[C@H](O)C/C=C1/C(=O)C=C[C@@H]1C/C=C\\CCCC(=O)NC", "growth": "-47.4% (active)"}, {"smiles": "N#CC1c2ccccc2C=CN1C(=O)N(c1ccccc1)c1ccccc1", "note": "(configuration not stated)", "growth": "5.11% (active)"}, {"smiles": "CCN1CCN(Cc2ccc(NC(=O)Nc3nc4ccc(Oc5ccnc(C(=O)NC)c5)cc4s3)cc2C(F)(F)F)CC1", "growth": "-66.3% (active)"}, {"smiles": "COc1cc2c(cc1-c1c(C)noc1C)ncc1nc(C3CCCCC3)n([C@H](C)COC(F)F)c12", "growth": "38.5%"}, {"smiles": "COC(=O)C(OC(C)=O)C(OC(C)=O)c1ccc(OC)c(OC)c1", "note": "(configuration not stated)", "growth": "108%"}, {"smiles": "C=CCc1cc(Nc2c3ccc(Cl)cc3nc3ccc(OC)cc23)cc(CN(CC)CC)c1O", "growth": "-19.1% (active)"}, {"smiles": "CCNC(=O)Oc1ccc(/C(=C(\\C)c2ccc(Cl)cc2)c2ccc(OCCN3CCCCC3)cc2)cc1", "growth": "56.5%"}]}]}
